# MmCpn inh: inhibitors of Methanococcus maripaludis chaperonin TRiC (MmCpn) | purified Mm-Cpn ATPase, ADP Transcreener TR-FRET | Potency, µM (titrated, usually from 76.9 µM), inactives show at the highest dose activity, negative = inhibition, actives largely listed as inhibitors | 330,000 compounds, 0.031% hits | AID 504842; also: potency is read from the fitted curve at half-maximal effect; nearly all actives have a fitted effect of over 80% in size
#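 Compound-treated chaperonin, 25 nM final, turns over 10 uM ATP at 37°C for 30 min following a 10 min preincubation; ADP generated competes with ADP-d2 for Eu-cryptate antibody, lowering FRET.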
# G9a inh: blocks human histone lysine methyltransferase G9a | Potency, µM (highest dose often 102 µM), without a hit: at the highest dose activity, negative = inhibition, actives largely listed as inhibitors | G9a H3K9 monomethylation, AlphaScreen, 2 h | 350,000 compounds, 8.8% hits | Q96KQ7; also: potency is read from the fitted curve at half-maximal effect; nearly all actives have a fitted effect of over 75% in size
#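 AlphaScreen detection with an anti-monomethyl H3K9 antibody quantified product after a 2 h room-temperature reaction containing 500 nM biotinylated H3K9 peptide, 20 µM SAM and 20 nM enzyme, which had been preincubated 15 min with compound.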
# VDR inhibitor: vitamin D3 receptor (human) inhibition. P11473. VDR-SRC2-3 peptide fluorescence polarization, 2 h. Potency, µM, for inactives: max response, negative = inhibition, usual class: inhibitors. 400,000 compounds, 0.93% hits; also: potency is read from the fitted curve at half-maximal effect
#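 FP read-out; VDR + SRC2-3 coactivator peptide; 23 nl compound by pintool; 2 h RT incubation; reagents held at 4 deg C, protected from light.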
# CCT chaperon mod: changes cytosolic chaperonin activity; purified chaperonin ATPase assay, HTRF ADP detection, 30 min; activity change, % (concentration not given with the values), hits read low; AID 651819; 360,000 compounds, 0.3% hits; in the data active = activity change below about -30%
#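 ATPase activity: ADP formed was measured by HTRF Transcreener (665/615 nm ratio) after 30 min at 37 deg C with 10 uM ATP. Compounds screened at one 76 uM concentration against 40 or 20 nM TRiC in Tris pH 7.4/KCl/MgCl2/DTT buffer.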
# PLK1 PBD inh: PLK1 (human) polo-box domain binding inhibition. 360,000 compounds, 2.8% hits. Potency, µM, without a hit: max response, negative = inhibition, most hits filed as inhibitors. AID 720504. Plk1 PBD binding of FITC phosphopeptide, fluorescence polarization. P53350; also: potency is read from the fitted curve at half-maximal effect; series mostly up to about 57 µM; nearly all actives have a fitted effect of over 65% in size
# Target sequence (P53350 whole entry, looked up, the tested form may be a part): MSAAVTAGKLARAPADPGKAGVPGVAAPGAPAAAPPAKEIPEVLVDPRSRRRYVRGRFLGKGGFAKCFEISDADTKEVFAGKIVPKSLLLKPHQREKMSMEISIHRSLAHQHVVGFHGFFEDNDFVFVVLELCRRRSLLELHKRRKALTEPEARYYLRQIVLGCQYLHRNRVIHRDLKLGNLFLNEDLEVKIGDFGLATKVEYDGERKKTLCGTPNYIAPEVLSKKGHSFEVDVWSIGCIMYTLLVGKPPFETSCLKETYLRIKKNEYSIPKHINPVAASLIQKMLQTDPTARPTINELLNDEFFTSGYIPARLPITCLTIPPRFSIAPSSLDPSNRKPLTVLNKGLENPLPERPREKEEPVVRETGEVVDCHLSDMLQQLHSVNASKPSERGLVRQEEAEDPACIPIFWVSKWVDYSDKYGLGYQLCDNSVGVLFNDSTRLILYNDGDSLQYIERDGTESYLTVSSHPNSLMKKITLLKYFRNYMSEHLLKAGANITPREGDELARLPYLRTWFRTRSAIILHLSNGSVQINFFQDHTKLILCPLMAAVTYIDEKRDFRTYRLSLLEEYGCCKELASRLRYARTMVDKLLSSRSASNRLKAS
# Sfp PPTase inh: inhibitors of Bacillus subtilis Sfp phosphopantetheinyl transferase. Q9F4F7. Biochemical Sfp PPTase activity, qHTS. Potency, µM, for inactives: largest response in the series, negative = inhibition, most hits filed as inhibitors. 310,000 compounds, 3.5% hits. AID 1490;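 also: the enzyme is Sfp with the accession as filed and its product quenches rhodamine fluorescence; potency is read from the fitted curve at half-maximal effect; 0% = enzyme reaction without inhibitor and -100% = no enzyme wells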
#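 Reaction rates are the 30-min fluorescence difference (ex 525, em 598 nm) in wells containing 15 nM Sfp, 5 uM rhodamine-CoA and 12.5 uM BHQ-2-YbbR at pH 7.6 with 10 mM MgCl2.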
# Numbers without * were called inactive; ? = inconclusive; . = no result shown; ! = a repeat was not active; [ ] = dose if it differs, or a comment. Hits are enriched below; roughly 10% of the tested compounds scored in any of these assays. Unless noted, calls follow the shape of the dose curve; as a rule, active = well fitted curve in the direction sought with a large enough effect; inconclusive = small, poorly fitted or top-dose-only effect, or another doubt; inactive = no such curve, though single readings can be large; an effect the other way counts as inactive or inconclusive. Unless noted, % is scaled to controls: 0 for no effect and ±100 for the full control effect.
SMILES,MmCpn inh,G9a inh,VDR inhibitor,CCT chaperon mod,PLK1 PBD inh,Sfp PPTase inh
COCCSc1ccccc1C(=O)NCC1CCCO1 (configuration not stated),.,6.3µM*,-16%,-2,-10%,?
CCCNC(=O)CSc1nnc(-c2ccco2)n1C,-2%,-3%,-15%,-1,2.7µM*,10%
CCCn1c(N)c(N(CCOC)C(=O)c2cc(Cl)nc3ccccc23)c(=O)[nH]c1=O,0%,-6%,-7%,0,-2%,.
COc1cc(NS(=O)(=O)c2ccc(NC(=O)COc3cccc(C)c3)cc2)nc(OC)n1,-6%,25µM*,-12%,-5,-22%,-22%
Cc1cc(Br)ccc1NC(=O)C1C2CCC(O2)C1C(=O)O (configuration not stated),-1%,32µM*,-9%,-2,-12%,6%
CC(C)c1nc(SCC(=O)Nc2ccc(N(C)C)cc2)c2ccccc2n1,0%,8.9µM*,17%,-1,-1%,-7%
Nc1nc(NCc2ccc(Cl)cc2)nc(NCCO)c1[N+](=O)[O-],-3%,-9%,1%,-5,-10%,13%
Clc1ccc2c(c1)C(N1CCNCC1)Cc1ccccc1S2 (configuration not stated),0%,?,-9%,-3,-10%,-16%
C[C@]12O[C@H]1[C@@H](O)C(Br)=C(CO)[C@H]2O,.,.,2%,.,.,-2%
CCCNC(=S)Nc1ccc(S(N)(=O)=O)cc1,0%,2%,2%,-3,-11%,6%
COc1ccc2nc(Cl)c(/C=N/Nc3ccccn3)cc2c1,1%,34%,-13%,-4,-3%,16µM*
COc1cccc(N2CCN(C(=O)C3CCN(S(=O)(=O)c4c(C)noc4/C=C/c4ccccc4F)CC3)CC2)c1,.,8%[59 µM],2%,.,.,.
Cc1ccc([N+](=O)[O-])cc1S(=O)(=O)Nc1ccc(O)c(Sc2ncn[nH]2)c1,0%,.,-12%,-2,?,45µM*
O=[N+]([O-])c1ccc(O)c(C=Nc2ccc3oc(Cc4ccc(Cl)cc4)nc3c2)c1,2%,28µM*,.,.,.,28µM*
O=C(Cn1c(=O)nc(-c2ccccc2)c2ccccc21)Nc1ccc(Cl)c(C(F)(F)F)c1,.,-2%[12.7 µM],14%,.,.,.
O=C(O)CCCN=CC1=C(O)CNC1=O,-1%,?,?,2,30µM*,15%
COC(=O)[C@H](Cc1ccccc1)NC(=O)C/C=C\[C@@H](C)[C@@H](CO)OC,.,.,.,.,.,8%
CC(=O)c1cc(CN2CCC(N3CCC(C(=O)N4CCCC4)CC3)CC2)cs1,-14%,11µM*,9%,2,-4%,22µM*
O=C(Nc1nc2c(F)cccc2s1)c1ccc(S(=O)(=O)N2CCOCC2)cc1,.,-3%[59 µM],2%,.,.,.
COc1ccc2oc(-c3ccc(C)c(NC(=O)c4ccc(N5CCCCC5)c([N+](=O)[O-])c4)c3)nc2c1,.,3%[59 µM],-2%,.,.,.
Cc1cc(N/N=C2\CC(C)CC(C)(C)C2)nc2ccccc12 (configuration not stated),-1%,-46%,-10%,-4,0%,2%
CCc1nc(Nc2ccc(N3CCN(C(C)=O)CC3)cc2)c2oc3ccccc3c2n1,-6%,?,14%,1,1%,?
Cc1ccc(C2CC(c3cccs3)=NN2C(=O)CSc2nc(=O)n3ccc(C)cc3n2)cc1 (configuration not stated),?,-41%,.,.,-7%,.
CCCC(=O)OCCNc1cc(SCc2ccco2)c2nonc2c1[N+](=O)[O-],-10%,20µM*,?,2,?,11µM*
O=C1/C(=C/c2cccs2)COc2ccccc21,1%,6%,?,-2,-1%,13%
SMILES,MmCpn inh,G9a inh,VDR inhibitor,CCT chaperon mod,PLK1 PBD inh,Sfp PPTase inh
COC(=O)C(CC(=O)c1ccc(Br)cc1)n1nc(C)cc1C (configuration not stated),1%,.,?,0,-20%,50µM*
CCC(=O)Nc1cc(-c2nc3ccccc3s2)c(Cl)cc1Cl,.,-27%[59 µM],8%,.,.,.
COc1ccc(-c2nc(CS(=O)CC(=O)N3CCCC3)c(C)o2)cc1 (configuration not stated),2%,?,-12%,0,-7%,-23%
CC12CN3CC(C)(CN(C1)C3c1ccc3ccccc3c1O)C2=O (configuration not stated),-1%,1.6µM*,-3%,-2,-3%,-12%
Cn1c(-c2ccc(Br)o2)nc2ccccc21,-1%,-10%[59 µM],4%,-9,-10%,40µM*
Fc1ccc2c(c1)C(c1ccc(N3CCOCC3)cc1)=NNC(c1cccs1)=N2,0%,20µM*,0%,-5,-2%,10%
COc1ccc(-c2nc3ccccc3n3c(-c4cccc(C)c4)c4c(=O)n(C)c(=O)n(C)c4c23)cc1,.,0%[59 µM],-20%,.,.,.
O=C(O)COc1ccc(/C=N/NC(=O)c2ccc(-c3csc(Nc4ccc(Cl)cc4)n3)cc2)cc1,1%,-105%[59 µM],-9%,0,?,45µM*
CN(N)C(=S)Nc1ccc(F)cc1,1%,50µM*,-10%,1,-8%,?
O=C(c1ccc2c(c1)N(Cc1ccc(Cl)cc1)C(=O)c1ccccc1S2(=O)=O)N1CCc2ccccc21,.,-7%[59 µM],1%,.,.,.
COc1ccc(-c2cn3nc(N4CCC(C(=O)Nc5cccc(OC)c5)CC4)sc3n2)cc1,.,-10%[59 µM],-5%,.,.,.
CN(/N=C/c1ccc2c(c1)OCO2)c1ccccc1,0%,10µM*,-27%,-2,11%,?
O=c1c(C(c2ccc(Br)cc2)c2c(O)nc3n(c2=O)CCS3)c(O)nc2n1CCS2,1%,?,?,1,15µM*,17%
Cn1c(N)c(C(=O)COC(=O)C2(c3ccc(Cl)cc3)CCCC2)c(=O)n(C)c1=O,0%,-2%[12.7 µM],-23%,-1,3µM*,-4%
COc1ccc(Br)cc1-c1noc(-c2ccccc2)n1,-3%,0%[59 µM],-4%,-1,-1%,-15%
CCCC1C2C(=O)N(c3ccccc3OC)C(=O)C2ON1c1ccccc1 (configuration not stated),-1%,8%[59 µM],21%,3,-8%,-1%
CC(=O)c1cc(-c2ccccc2)n(CC(=O)NCCc2ccc(C)cc2)c1C,.,5%[59 µM],7%,.,.,.
COc1ccc(CNC(=O)c2nc(SCc3ccccc3F)ncc2Cl)cc1,.,-10%[59 µM],-1%,.,.,.
CCS(=O)(=O)N1CCN(S(=O)(=O)c2ccc(Cl)s2)CC1,-1%,16µM*,3%,-1,1%,-6%
CC1CCc2sc(-c3n[nH]c(=S)o3)cc2C1 (configuration not stated),-6%,13µM*,?,0,-13%,-24%

# Assay outcomes: PubChem, National Center for Advancing Translational Sciences (NCATS)
